Compound activity as filed in PubChem.
NPSR antagonist = qHTS Assay for Antagonists of the Neuropeptide S Receptor: cAMP Signal Transduction; Q6W5P4; CHO-NPSR cells, cAMP TR-FRET, antagonist mode; Potency, µM (titrated, usually from 38.3 µM), without a hit: at the top dose activity change, negative = inhibition, actives largely listed as inhibitors; 220,000 compounds, 1% hits; also: potency is read from the fitted curve at half-maximal effect; nearly all actives have a fitted effect of over 50% in size
IMPase Li inh = qHTS Assay for Identifying the Cell-Membrane Permeable IMPase Inhibitors: Potentiation with Lithium. CHO-M1 cells, IP1 TR-FRET (IP-One), carbachol + lithium. Potency, µM (highest dose often 59.4 µM), for inactives: at the top dose activity, negative = IMPase inhibition, hits mostly inhibitors. 210,000 compounds, 0.35% hits;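 also: IP1 builds up when IMPase is blocked and the TR-FRET signal falls; potency is read from the fitted curve at half-maximal effect; plate controls were basal vehicle for no effect and high inhibitor control for full effect; nearly all actives have a fitted effect of over 50% in size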
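CHO cells stably expressing M1 receptor (2000/well) were cultured 16–30 h, then exposed to compounds with a small lithium addition for 30 min at 37C. IP1 was measured by TR-FRET competition; AC50 from Hill fits.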
ALOX12 inhib = qHTS Assay for Inhibitors of 12-hLO (12-human lipoxygenase); Polyunsaturated fatty acid lipoxygenase ALOX12 (Homo sapiens), P18054; purified 12-hLO, xylenol orange hydroperoxide absorbance; Potency, µM (highest dose often 57.1 µM), for inactives: top-dose activity change, negative = inhibition, hits mostly inhibitors; 150,000 compounds, 0.12% hits; also: potency is read from the fitted curve at half-maximal effect; nearly all actives have a fitted effect of over 55% in size
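Hydroperoxide output read as Fe(III)-xylenol orange absorbance, 573-to-405 nm ratio, after 30 min reaction with 40 uM arachidonic acid. Enzyme: 150 nM purified human 12hLO, 15 min compound preincubation; 25 mM Hepes pH 7.0, room temperature.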
HPGD inh = qHTS Assay for Inhibitors of HPGD (15-Hydroxyprostaglandin Dehydrogenase) | Potency, µM, for the others: top-dose activity change, negative = inhibition, hits mostly inhibitors | AID 894, 2007 | 15-hydroxyprostaglandin dehydrogenase [NAD(+)] (Homo sapiens), P15428 | purified HPGD, NADH fluorescence kinetic, PGE2 substrate | 150,000 compounds, 4.3% hits; active = well fitted inhibition curve with a large enough effect, not every such curve was filed as active; inconclusive = small, poorly fitted or top-dose-only effect, or another doubt; inactive = no such curve, though single readings can be large or run the other way; also: potency is read from the fitted curve at half-maximal effect
Target sequence (P15428 whole entry, looked up): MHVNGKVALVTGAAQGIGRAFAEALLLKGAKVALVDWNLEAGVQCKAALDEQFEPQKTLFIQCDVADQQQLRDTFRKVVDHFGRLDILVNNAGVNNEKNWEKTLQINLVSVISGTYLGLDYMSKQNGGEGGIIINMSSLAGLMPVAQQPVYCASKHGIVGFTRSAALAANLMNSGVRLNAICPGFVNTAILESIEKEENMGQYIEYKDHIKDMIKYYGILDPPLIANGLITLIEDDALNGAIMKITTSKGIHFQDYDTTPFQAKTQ
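NADH formation kinetics: reaction with 30 uM PGE2 and 1 mM NAD+ (final), 20 nM enzyme, Tris-HCl pH 8 with Tween 20, after 15 min compound preincubation at room temperature. Fluorescence change, last versus first of five reads.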
ALDH1A1 inh = qHTS Assay for Inhibitors of Aldehyde Dehydrogenase 1 (ALDH1A1) | Purified ALDH1A1, NADH fluorescence, propionaldehyde substrate | AID 1030, 2008 | Aldehyde dehydrogenase 1A1 (Homo sapiens), P00352 | Potency, µM (series often up to 75.3 µM), without a hit: top-dose activity, negative = inhibition, actives largely listed as inhibitors | 220,000 compounds, 7.3% hits; active = well fitted inhibition curve with a large enough effect, not every such curve was filed as active; inconclusive = small, poorly fitted or top-dose-only effect, or another doubt; inactive = no such curve, though single readings can be large or run the other way;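 also: potency is read from the fitted curve at half-maximal effect; plate controls were no enzyme wells and a reference inhibitor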
IMPase inh = qHTS Assay for Identifying the Cell-Membrane Permeable IMPase Inhibitors; CHO-M1 cells, IP1 accumulation, HTRF TR-FRET ratio; inhibition (IP1 accumulation), % at 46.1 µM; 120,000 tested, under 10 active; AID 901, 2007; active = well fitted curve in the direction sought with a large enough effect in the signal ratio, not every such curve was filed as active; inconclusive = small, poorly fitted or top-dose-only effect, or a change in a side signal; inactive = no such curve, though single readings can be large or run the other way; the % refers to the signal ratio;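 also: cells stimulated with carbachol in lithium chloride buffer; plate controls were DMSO basal wells for no effect and reference inhibitor wells for full effect; higher means more IMPase inhibition seen as more IP1 and lower FRET ratio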
Target sequence (P97697 whole entry, looked up): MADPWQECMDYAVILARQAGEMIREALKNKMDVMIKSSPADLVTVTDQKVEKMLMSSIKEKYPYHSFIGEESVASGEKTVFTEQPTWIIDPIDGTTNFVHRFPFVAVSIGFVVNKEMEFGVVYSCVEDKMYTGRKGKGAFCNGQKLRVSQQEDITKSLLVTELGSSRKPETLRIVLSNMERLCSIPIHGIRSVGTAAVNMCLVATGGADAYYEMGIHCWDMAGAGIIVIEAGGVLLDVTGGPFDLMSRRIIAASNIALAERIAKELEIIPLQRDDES
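Measured: the HTRF emission ratio (665/620 nm) plus the 620 nm donor channel, each fitted to the Hill equation to give AC50. Cells were CHO-M1 given compounds up to 46 uM and a 30 min carbachol stimulation at 37C.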
Active calls of the source: *; ? = inconclusive; · = no result shown; ! = a repeat was not active; [ ] = remark or other dose. Only some compounds are listed: those with a hit (about 8.9% of all), similar ones and a draw of the others. Unless noted, calls follow the shape of the dose curve; as a rule, active = well fitted curve in the direction sought with a large enough effect; inconclusive = small, poorly fitted or top-dose-only effect, or another doubt; inactive = no such curve, though single readings can be large; an effect the other way counts as inactive or inconclusive. Unless noted, % is scaled to controls: 0 for no effect and ±100 for the full control effect.

SMILES | NPSR antagonist | IMPase Li inh | ALOX12 inhib | HPGD inh | ALDH1A1 inh | IMPase inh
CC(=O)OCCCNc1cc(Sc2ccc(C)cc2)c2nonc2c1[N+](=O)[O-] | -13%[46.1 µM] | 5% | -3% | -22% | -13% | 1
S=C(NCc1cccs1)Nc1ccccc1Cl | 2% | -1% | -2% | 14µM* | -2% | ·
COc1cc(NC2c3ccccc3C(=O)N2Cc2ccc3c(c2)OCO3)cc(OC)c1OC (configuration not stated) | -20%[46.1 µM] | 13%[38.3 µM] | -4% | -15% | -8% | 14
CSc1ncccc1C(=O)OCC(=O)c1cc2ccccc2o1 | -1%[7.67 µM] | 6%[38.3 µM] | -8% | -12% | -11% | -2
CC(C)[C@@H]1CC[C@@H](C)c2c(-c3ccccc3)n[nH]c21 | -14%[46.1 µM] | · | -5% | · | -4% | -14
COc1ccc(Cl)cc1-n1c(C)cc(C=O)c1C | -14%[46.1 µM] | 21%[38.3 µM] | 2% | 14µM* | 13µM* | 12
COC(=O)c1cc(=O)n2c(-c3ccc(OC)cc3)csc2n1 | -5%[46.1 µM] | 4%[38.3 µM] | 2% | -10% | 5µM* | -5
CCOC(=O)N1CCN(C(=O)C2CCN(S(=O)(=O)c3ccc(Br)s3)CC2)CC1 | -5%[46.1 µM] | 15%[38.3 µM] | 3% | -9% | -4% | 2
O=C(Nc1ccc(N2CCOCC2)c(Cl)c1)c1cccc(F)c1 | -6%[46.1 µM] | 27%[38.3 µM] | -10% | ? | ? | 9
N#Cc1cnn2c(N)c(-c3ccc(Cl)cc3)cnc12 | -13% | 11µM* | · | · | ? | ·
N#Cc1ccc(OCCOCCNC2CCCC2)cc1 | 30% | 9% | -7% | -2% | -2% | ·
Cc1ccc(OCc2nnc(SCc3ccc(C#N)cc3)n2-c2ccc(C)cc2)cc1 | ? | 11%[38.3 µM] | -11% | -7% | ? | 17
COc1cc(NC(=O)CCN2CCN(Cc3ccccc3)CC2)cc(OC)c1 | -3%[46.1 µM] | -11%[38.3 µM] | -1% | -6% | 11µM* | 7
Cc1cc(N/N=C/c2c[nH]c3ccccc23)c2ccccc2n1 | -9% | 0% | · | · | ? | ·
CCc1nnc(NS(=O)(=O)c2ccc(N/C=C\C(=O)c3ccc(F)cc3)cc2)s1 | -31% | 5% | · | · | ? | ·
CCCNc1sc(S(=O)(=O)CCC)nc1S(=O)(=O)c1ccc(C)cc1 | -18% | 10% | · | · | 10µM* | ·
O=C(Cc1cnn(-c2ccccc2)c1)c1ccc(O)c(O)c1O | -10%[46.1 µM] | 22%[38.3 µM] | -22% | 28µM* | 3.2µM* | 5
O=C1c2ccccc2C(=O)C1c1ccc2ccccc2n1 | -12%[46.1 µM] | 9%[38.3 µM] | 4% | -4% | 25µM*! | 4
CN(C)CCN1C(=O)C(O)=C(C(=O)c2cc3ccccc3o2)C1c1cccc(Br)c1 (configuration not stated) | ? | 11µM* | -6% | -11% | -1% | ?
CCCCCCSc1nnc(-c2cnn(-c3ccccc3)c2-n2cccc2)n1C | ? | 30%[38.3 µM] | -21% | ? | 7.1µM* | -1
COC(=O)C(N)CS (configuration not stated) | · | -1% | -9% | 25µM* | ? | ·
CCN(CC)S(=O)(=O)c1cc(OCC(N)=O)c(C)cc1Cl | 12% | 6% | -4% | -7% | -14% | ·
Cc1ccc(O)c(-c2cc(C(=O)NCc3ccncc3)[nH]n2)c1 | -11%[46.1 µM] | 4%[38.3 µM] | -7% | 5µM* | -7% | 6
O=C(NC(=S)Nc1cc(Cl)ccc1O)c1cccc(Br)c1 | 34% | · | · | · | 9.5µM* | ·
CN(CCNC(=O)c1cn(C)c2ccc(S(=O)(=O)N(C)C)cc2c1=O)CCc1ccccc1 | 3%[46.1 µM] | -3%[38.3 µM] | 1% | -5% | 20% | 13
COc1cccc2c(SCC(=O)N/N=C/c3ccc(O)cc3O)cc(C)nc12 | 1% | 22% | · | · | 28µM* | ·
